Apoferritin bind: candidate novel general anesthetic via apoferritin binding; P02791; apoferritin/1-aminoanthracene competitive binding, fluorescence; Potency, µM (highest dose often 77.5 µM), for the others: at the top dose activity change, negative = displacement, hits mostly inhibitors; 0.074% of 350,000 active; AID 485281; note: % is set by controls: 0 for no effect and ±100 for the full control effect; nearly all actives have a fitted effect of over 20% in size
Target sequence (P02791 2-175 limits assumed): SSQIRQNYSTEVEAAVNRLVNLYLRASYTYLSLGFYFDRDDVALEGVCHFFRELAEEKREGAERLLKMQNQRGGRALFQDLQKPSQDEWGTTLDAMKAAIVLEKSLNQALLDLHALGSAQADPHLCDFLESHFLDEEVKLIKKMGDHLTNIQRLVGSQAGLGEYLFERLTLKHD
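Read-out: endpoint 1-AMA fluorescence, excitation 380 nm and emission 535 nm, after compounds sit 10 min at room temperature with 10 uM horse-spleen apoferritin in 50% saturated 1-AMA/PBS. Values come from four-parameter Hill fits.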
Glioma ERSR ind: inducers of ER stress response in human glioma cells; U87-MG GRP78 promoter luciferase reporter, 16 h; Potency, µM, without a hit: top-dose activation, actives largely listed as activators; 0.02% of 420,000 active; AID 602332; note: series mostly up to about 76 µM; % of control where 0% means no effect; nearly all actives have a fitted effect of over 35% in size
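ERSR induction read as luciferase luminescence (Bright-Glo, 10 min at room temperature) in stably transfected human U87-MG glioma cells exposed to compounds for 16 h, using GRP78 as sensor.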
rTrxR1 inhibitor: inhibitors of rat thioredoxin reductase 1; O89049; recombinant rTrxR1, NADPH fluorescence consumption, selenite substrate; Potency, µM (highest dose often 114 µM), for the others: top-dose activity change, negative = inhibition, hits mostly inhibitors; 1% of 390,000 active; note: % is set by controls: 0 for no effect and ±100 for the full control effect; nearly all actives have a fitted effect of over 65% in size
Target sequence (O89049 whole entry, looked up): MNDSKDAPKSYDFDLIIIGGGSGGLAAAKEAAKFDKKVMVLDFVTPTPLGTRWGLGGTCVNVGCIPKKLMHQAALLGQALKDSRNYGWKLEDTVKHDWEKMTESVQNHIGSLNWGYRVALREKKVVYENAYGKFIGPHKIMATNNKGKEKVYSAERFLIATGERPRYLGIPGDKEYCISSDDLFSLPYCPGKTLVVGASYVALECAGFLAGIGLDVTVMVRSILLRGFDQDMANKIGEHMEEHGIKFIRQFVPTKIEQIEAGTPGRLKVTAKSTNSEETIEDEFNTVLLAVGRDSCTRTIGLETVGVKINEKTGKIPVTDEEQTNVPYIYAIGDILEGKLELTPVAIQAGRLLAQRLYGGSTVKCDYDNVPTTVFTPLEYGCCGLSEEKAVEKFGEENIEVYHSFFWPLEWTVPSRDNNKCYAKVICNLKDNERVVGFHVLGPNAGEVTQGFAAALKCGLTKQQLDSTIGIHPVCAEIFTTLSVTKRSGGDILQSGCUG
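Rat TrxR1 (90 nM in the dispensed reagent) was pre-reduced with 400 uM NADPH for 5 min at room temperature, then incubated with compound for 15 min. After 400 uM selenite was added, NADPH fluorescence (Ex 340/Em 450 nm) was followed for 8 min.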
TrxR1 substrate: substrates of rat thioredoxin reductase 1. O89049. purified TrxR1 substrate turnover, NADPH consumption readout. 0.01% of 390,000 active. Potency, µM (series often up to 114 µM), for the others: at the top dose activity change, negative = substrate turnover. AID 588456; note: % is set by controls: 0 for no effect and ±100 for the full control effect; nearly all actives have a fitted effect of over 50% in size
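Rat TrxR1, dispensed at 90 nM, was prereduced with 400 uM NADPH (final) for 5 min at ~22 deg C, then incubated with compound 15 min before 400 uM selenite. A first-read NADPH fluorescence drop versus no-compound background flagged substrates.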
12-LOX inh: ALOX12 (human) lipoxygenase inhibition; AID 1671190; 1.1% of 580,000 active; purified 12hLO, xylenol orange hydroperoxide absorbance; Potency, µM (highest dose often 108 µM), inactives show at the top dose activity change, negative = inhibition, most hits filed as inhibitors; P18054; note: % is set by controls: 0 for no effect and ±100 for the full control effect
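Hydroperoxide product was detected by ferrous iron/xylenol orange as the 573 to 405 nm absorbance ratio. Arachidonic acid at 40 uM (final) was turned over for 30 min at room temperature by 150 nM human 12hLO, pH 7.0 Hepes buffer, after 15 min compound preincubation.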
mIDH1 inhibitor: inhibitors of human mutant IDH1 R132H | O75874 | IDH1-R132H enzyme, NADPH consumption, diaphorase/resazurin fluorescence | Potency, µM (top dose mostly 76.6 µM), without a hit: top-dose activity change, negative = inhibition, most hits filed as inhibitors | 0.093% of 390,000 active; note: % is set by controls: 0 for no effect and ±100 for the full control effect; nearly all actives have a fitted effect of over 65% in size
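IDH1-R132H (0.5 ug/mL dispensed) in pH 7.5 Tris buffer was preincubated 30 min with compound, then given a substrate mix of 0.016 mM NADPH and 2 mM alpha-KG for 80 min at room temperature; remaining NADPH was read by diaphorase/resazurin fluorescence.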
Numbers without * were called inactive; i = inactive; ? = inconclusive; / = not tested or not shown; ! = not confirmed by another sample; [ ] = remark or other dose. Only some compounds are listed: those with a hit (about 1.7% of all), similar ones and a draw of the others. Calls come from the whole dose curve; as a rule, active = well fitted curve in the direction sought with a large enough effect; inconclusive = small, poorly fitted or top-dose-only effect, or another doubt; inactive = no such curve, though single readings can be large; an effect the other way counts as inactive or inconclusive. Potency is the fitted concentration of half-maximal effect.

SMILES	Apoferritin bind	Glioma ERSR ind	rTrxR1 inhibitor	TrxR1 substrate	12-LOX inh	mIDH1 inhibitor
O=C(NCCc1ccc(Cl)cc1)c1ccc2c(=O)[nH]c3c(C(=O)NCC4CCCO4)sc(=S)n3c2c1 (centres undefined)	/	/	/	/	50µM*	/
CN(C)CCCNc1oc(-c2ccc(S(=O)(=O)N3CCCCCC3)cc2)nc1C#N	/	/	/	/	-4%	/
CCN(CCNC(=O)CC1CCN(c2ccnc(OC)n2)CC1)Cc1ccccc1	/	/	/	/	37%	/
S=C(NCCc1ccccc1)Nc1ccc(Cl)cc1Cl	?	-4%	-21%	-10%	?	3%
Cc1ccc(Cn2cc(-c3ccncc3)cc2C(=O)NCC2CC2)cc1	/	/	/	/	3%	/
Cc1ccc(S(=O)(=O)C=CS(=O)(=O)c2ccc(C)cc2)cc1	/	-12%	/	/	8.9µM*	1%
COCCNC(=O)CCCN1C(=O)COc2ccc(C(=O)COc3c(C)ccc(C)c3C)cc21	/	/	/	/	33%	/
COc1ccc(C(=O)C(Br)C(=O)c2ccc(OC)cc2)cc1	/	/	/	/	6.3µM*	/
CN[C@H](C(=O)N[C@@H]1C=C(C(=O)N[C@H](Cc2c[nH]c3ccccc23)C(N)=O)C[C@@H](O)[C@@H]1O)C(C)C	/	/	/	/	-29%	/
CC(=O)Nc1ccc(CN2CCn3c(nnc3C3CCNCC3)C2)cc1	/	/	/	/	11µM*	/
O=C(CCS(=O)(=O)c1nc(-c2cccs2)cc(C(F)(F)F)n1)Nc1ccc(OC(F)(F)F)cc1	-22%	3%	-3%	6%	?	?
CCN(CC)CCN(C(=O)c1ccc2c(c1)OCCO2)c1nc2c(Cl)cccc2s1	-17%	-5%	9%	-4%	35µM*	2%
O=C(NC(=S)Nc1cccc(Cl)c1N1CCCCC1)c1ccc2c(c1)OCCO2	6%	-2%	3%	0%	16µM*	1%
COc1ccccc1C(=O)NNC(=S)NC(=O)c1cc(OC)c(OC)c(OC)c1	-10%	-3%	-17%	-7%	40µM*	8%
CCOc1ccc(C(O)c2nccn2Cc2ccccc2)cc1 (centres undefined)	-11%	-3%	16%	3%	i	-2%
CC(=O)NCC(=O)NC1CC(C)(C)Cc2nc(N(C)Cc3ccccc3)ncc21 (centres undefined)	/	/	/	/	54%	/
CCN(CC)CCOC(=O)c1ccc(NC(=O)/C=C/c2cccs2)cc1	-11%	3%	?	-11%	?	3%
Cc1ccc(Cn2cc(-c3ccncc3)cc2C(=O)NC2CC2)cc1	/	/	/	/	28µM*	/
CCN1CCN(Cc2c(O)ccc3c2O/C(=C\C=C\c2ccccc2)C3=O)CC1	-14%	?	14%	7%[11.4 µM]	-28%	5%
Cc1cnn(CCC(=O)N2CCc3nn(CC#N)c(=O)n3CC2)c1	/	/	/	/	17%	/
CC(C)N1CCc2c(sc(NC(=O)CCc3ccccc3)c2C(N)=O)C1	-5%	-2%	21%	12%	-1%	0%
COc1cccc(Nc2nc(-c3ccccc3)cs2)c1	/	/	/	/	1µM*	/
CC(C)CNc1nc2c(c(=O)n(Cc3cccc(Cl)c3)c(=O)n2C)n1C	/	/	/	/	0%	/
CCOCCn1c(Br)nc2c1c(=O)[nH]c(=O)n2C	/	/	/	/	32%	/
Cn1ncc2c(Nc3ccc(O)cc3)nc(Cl)nc21	1%	0%	8%	2%	12%	9%
SMILES	Apoferritin bind	Glioma ERSR ind	rTrxR1 inhibitor	TrxR1 substrate	12-LOX inh	mIDH1 inhibitor
O=[N+]([O-])c1ccc2c(c1)C=CC2	/	-3%	13µM*	2%	/	/
Cc1ccc(-c2nc(N3CCN(S(=O)(=O)c4ccc(F)cc4)CC3)c3ccc(Cl)cc3n2)cc1	/	-2%	6%	-2%[0.457 µM]	/	/
CC[C@H]1CN(C(=O)c2ccnc(Cl)c2)CC[C@H]1CC(=O)NCc1ccc(OC)cc1	/	/	/	/	23%[176 µM]	/
O=C(O)c1ccc(/C=N/Nc2cccc(C(F)(F)F)c2)cc1	-13%	-6%	4%[57.1 µM]	-3%[57.1 µM]	45µM*	-3%
CCCC(=O)OCC(=O)Nc1ccc([N+](=O)[O-])cc1C#N	-2%	-2%	18%	3%	0%	19%
CCNc1cc2n(c(=O)n1)CCc1cc(OC)c(OC)cc1-2	-5%	0%	-4%	63%	3%	6%
CCOC(=O)c1c(C)sc2c1N(C(=O)CCl)c1cc(Cl)ccc1S2	-19%	-14%	5µM*	-2%	-15%	-10%
Cc1noc(C)c1CC(=O)NC1CCCc2c1[nH]c1ccccc21 (centres undefined)	/	/	/	/	-5%	/
O=C(NCc1ccc(OC(F)(F)F)cc1)N1CCC2(CC1)CN(c1ccccc1)C2=O	/	/	/	/	12%	/
CCCCC(=O)NC(=S)Nc1cccc(NC(=O)c2ccco2)c1	-24%	-2%	8.9µM*	1%	?	2%
CCCCC[n+]1cccc2c3ccccc3ccc21	92%	-5%	?	390%	45µM*	17%
COCC(=O)O[C@]1(CCN(C)CCCc2nc3ccccc3[nH]2)CCc2cc(F)ccc2[C@@H]1C(C)C	-15%	-14%	15%[57.1 µM]	9%[57.1 µM]	11µM*!	1%
CC(=O)Nc1ccn(C2CC3OCC(NC(=O)C(Cc4ccccc4)NC(=O)OC(C)(C)C)C3O2)c(=O)n1 (centres undefined)	-4%	-4%	9%	4%	/	/
COc1cc([N+](=O)[O-])ccc1-c1ccc(/C=C2\C(=O)ON=C2c2ccccc2)o1	/	-3%	7.9µM*	-8%	?	?
CCC(C)NC(=O)CSc1nc2cc3c(cc2c(=O)n1CCCC(=O)NCCc1ccc(OC)c(OC)c1)OCO3 (centres undefined)	2%	-3%	14%[57.1 µM]	1%[57.1 µM]	-10%	7%
O=C(O)c1cc(Cl)c2c(c1)[C@@H]1C=CC[C@@H]1[C@H](c1ccc(S(=O)(=O)N3CCOCC3)cc1)N2	-8%	0%	2.2µM*	-7%	/	4%
Cc1nsc(N)c1C(=O)OCc1csc(-c2cccc(Br)c2)n1	/	/	/	/	-28%	/
COc1ccc(C2CC(=O)N(c3sc4c(c3C#N)CCCC4)C3=C2C(=O)CC(C)(C)C3)cc1OC (centres undefined)	/	/	/	/	0%	/
COc1ccc(CCC(=O)NCC23CCC=C2NC(=O)CC3)cc1 (centres undefined)	/	/	/	/	37%	/
O=C(NCCN1CCC(n2c(=O)[nH]c3cc(Cl)ccc32)CC1)c1ccc(F)cc1	/	/	/	/	40µM*	/
S=c1[nH]nc(COc2cccc3ccccc23)n1Cc1ccccc1	4%	-7%	-8%	-3%	?	-9%
CCOC(=O)COc1ccc(Br)cc1/C=C1\SC(N)=NC1=O	-8%	3%	10%	9%[2.29 µM]	17%	-8%
CC(=O)Oc1ccccc1/C=C/c1ccc2ccccc2[n+]1C	4%	1%	20µM*	-13%	?	-5%
O=C(CCl)N=c1sccn1Cc1ccc(Cl)cc1Cl	?	-14%	32µM*	1%	-26%	0%
CC(=O)Nc1ccc(-c2csc(NC(C)(C)C)n2)c(F)c1	/	/	/	/	11µM*	/
SMILES	Apoferritin bind	Glioma ERSR ind	rTrxR1 inhibitor	TrxR1 substrate	12-LOX inh	mIDH1 inhibitor
CCCCCCCC/C=C\CCCCCCCC(=O)NCCc1ccc(O)c(O)c1	/	-4%	27µM*!	?	5.6µM*!	11%
CCN(CC(=O)Nc1cc(Cl)ccc1C)C(=O)CCOc1ccccc1C	-5%	-4%	40µM*	4%	-7%	-5%
Cc1ccc(CCN2CCC3(Cc4ccccc4CNC3=O)C2)cc1 (centres undefined)	/	/	/	/	13µM*	/
Cc1ccc(S(=O)(=O)Cc2cc(F)c([N+](=O)[O-])cc2[N+](=O)[O-])cc1	-19%	-19%	18µM*	-1%	/	0%
CN(Cc1ccc(N2CCCCC2)cc1)C(=O)CCC[C@H]1NC[C@@H]2C[C@H]1CN(Cc1ccccc1)C2	/	/	/	/	7.9µM*	/
COc1cc(NS(=O)(=O)c2ccc(NC(=S)NC(=O)c3ccc(F)cc3)cc2)nc(OC)n1	-4%	3%	?	0%	18µM*	-9%

Assay outcomes (PubChem)
